Assay outcomes as filed in PubChem.
Compounds with a hit are over-represented: about 1.3% of the library has one in this group of screens.
CD11b adhes enh: increases human CD11b/CD18 adhesion to fibrinogen; K562 CD11b/CD18 adhesion to fibrinogen, ATPlite luminescence; activation, % at 10 µM; 0.07% of 93,000 active;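 active = 10 µM primary screen giving 50% or more activity, confirmed by 40% or more on retest at that dose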
Target sequence (P05107 whole entry, looked up, other chains not shown): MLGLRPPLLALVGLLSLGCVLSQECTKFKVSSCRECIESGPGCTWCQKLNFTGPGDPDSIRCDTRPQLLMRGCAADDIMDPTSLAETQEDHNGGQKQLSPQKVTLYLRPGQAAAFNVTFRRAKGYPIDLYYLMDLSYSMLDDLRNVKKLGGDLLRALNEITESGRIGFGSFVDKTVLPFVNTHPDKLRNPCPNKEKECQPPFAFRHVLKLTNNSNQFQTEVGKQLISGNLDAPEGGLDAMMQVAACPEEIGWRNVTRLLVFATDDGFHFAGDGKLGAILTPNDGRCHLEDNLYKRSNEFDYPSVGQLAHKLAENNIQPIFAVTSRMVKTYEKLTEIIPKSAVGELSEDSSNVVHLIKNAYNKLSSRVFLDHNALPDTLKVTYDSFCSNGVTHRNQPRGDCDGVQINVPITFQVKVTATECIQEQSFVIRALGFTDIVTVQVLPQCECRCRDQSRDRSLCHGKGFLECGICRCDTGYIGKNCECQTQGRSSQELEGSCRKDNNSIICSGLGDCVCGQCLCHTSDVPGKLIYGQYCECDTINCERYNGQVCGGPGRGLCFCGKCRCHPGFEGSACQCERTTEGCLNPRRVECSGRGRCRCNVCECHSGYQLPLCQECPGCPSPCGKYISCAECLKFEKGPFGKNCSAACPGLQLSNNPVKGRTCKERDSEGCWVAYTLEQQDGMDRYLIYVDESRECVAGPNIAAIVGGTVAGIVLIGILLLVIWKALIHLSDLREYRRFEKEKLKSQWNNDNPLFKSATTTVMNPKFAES
CD11b adhes inh: blocks human CD11b/CD18 adhesion to fibrinogen | P05107+P11215 | K562 CD11b/CD18 adhesion to fibrinogen, ATPlite luminescence; Mn2+ added to activate the integrin | inhibition, % at 10 µM | 0.54% of 93,000 active | AID 1497;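 active = primary inhibition of 50% or more at 10 µM, then 40% or more on retest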
MRP reversal: reverses drug resistance mediated by MRP. AID 602. H69AR cells + 2 uM doxorubicin, CellTiter-Glo, 72 h. 0.04% of 85,000 active. differential viability (reversal), % at 10 µM;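 active = viability drop by adding the cancer drug above about 55%, with treated viability meeting a 40% cutoff, limit read from the data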;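 note: viability without doxorubicin minus viability with 2 µM doxorubicin for each compound; larger differential means the compound sensitizes cells more to doxorubicin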
MRP-1 activ: MRP-1 activation; H69AR cells + doxorubicin, viability rescue, CellTiter-Glo; viability increase, % at 10 µM; 0.61% of 140,000 active; AID 799;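 active = viability gain under doxorubicin at or above a set limit, the compound median plus 3 SD, cut at about 4.7% in these data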;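 note: MRP-1 overexpressing cells given doxorubicin 25 µM after compound pretreatment; 18-22 h compound pretreatment then 72 h with doxorubicin before readout; 0% = doxorubicin-only wells and 100% = vehicle-treated cells without doxorubicin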
sdo1 growth: restores growth of sdo1-depleted yeast; S. cerevisiae sdo1-depleted JHY4D growth rescue, OD600 30 h; hits give high values; pdr5 snq2 efflux-pump mutant strain; z-score at 10 µM; 0.21% of 140,000 active; AID 817;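 active = z-score above 3 at both the 24 hr and the 30 hr optical density reads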;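 note: z-score against mean and SD of all compound wells on the same plate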
Phagocytosis inh: macrophage phagocytosis inhibition | J774A.1 macrophage IgG-bead phagocytosis, imaging | inhibition, % at 5 µM | 0.07% of 110,000 active | AID 1029;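 active = inhibition above the mean of the plate negative controls plus 5 SD, cut at about 13% in these data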;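 note: phagocytic index as fraction of beads internalized from green versus red external bead signal; plate controls were DMSO negative control for no effect and cytochalasin-D positive control for full effect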
* marks the source's active call; other numbers are inactive results; . = no result given; [ ] = remark or other dose.

SMILES | CD11b adhes enh | CD11b adhes inh | MRP reversal | MRP-1 activ | sdo1 growth | Phagocytosis inh
COc1ccc(N2C(=O)CCC(C(=O)NCCN3CCOCC3)C2c2ccc(OC)c(OC)c2)cc1 (configuration not stated) | -1 | 1 | 20 | 1 | -0.05 | 44*
O=C(CN1CCN(Cc2ccc(Cl)cc2)C1=O)NCCCN1CCN(c2ccc(F)cc2)CC1 | -4 | 57* | -3 | 0 | -0.41 | 0
COc1ccc(-c2csc(N3C(=O)CNC3=S)n2)cc1 | . | . | . | 3 | -0.1 | -3
COC(=O)c1c(NS(=O)(=O)c2ccc3ccccc3c2)sc2c1CCCC2 | 0 | 52* | . | -1 | -0.67 | 0
CCCn1c(NC(=O)C2CCN(S(=O)(=O)c3cccs3)CC2)nc2ccccc21 | 7 | 16 | 0 | -5 | 0.19 | -1
COc1ccc(Cl)cc1NC(=O)CSc1nnc(COc2ccccc2)n1N | -2 | -48 | 20 | 7.8* | -0.38 | -1
CCC(C)NC(=O)C(NS(=O)(=O)c1cccc2nsnc12)c1ccccc1 (configuration not stated) | . | . | -1 | -2 | 0.2 | .
CCOC(=O)c1ccc(N2Cc3ccccc3C2)cc1O | 68* | 3 | 6 | 1 | -1.4 | -2
Cc1ccc(S(=O)(=O)N(C)Cc2ccc(-c3nnc4n3CCC4)cc2)cc1 | -3 | -3 | 5 | -1 | 0.18 | 0
CCCCOC(=O)c1ccc(NC(C)=O)cc1 | -1 | -2 | . | -1 | 0.04 | 0
CCCc1cc(-c2[nH]ncc2-c2ccc3c(c2)OCCCO3)c(O)cc1OC | -1 | 22 | -25 | -2 | -1.7 | 3
CC(C)(C)NC(=O)COC(=O)c1snc(C(=O)NC2CCCCC2)c1N | -11 | 98 | 14 | 2 | -0.04 | 1
O=C1CNC(=S)N1c1nc(-c2ccccc2)cs1 | 10 | 3 | . | 4.8* | 0.35 | 3
NC(=O)c1ccsc1NC(=O)COC(=O)Cc1cccc2ccccc12 | -8 | 84* | 17 | 0 | -1.4 | -1
COc1ccc(Cl)cc1NC(=O)CSc1nnc(COc2ccccc2)n1C | -2 | 3 | -20 | 2 | -2 | 5
CCc1cc(/C(Cc2csc(C)n2)=N/O)c(O)cc1O | -9 | 80* | -6 | -1 | 0.34 | -2
CCc1cc(-c2[nH]ncc2-c2ccc3c(c2)OCO3)c(O)cc1O | -3 | 70* | -31 | -5 | 0.26 | 0
Cc1ccc(C(=O)Nc2nnc(C)s2)o1 | 0 | 10 | . | 9.0* | 0.1 | -1
O=C(O)c1cccc(N2C(=O)C3CC=C(Cl)CC3C2=O)c1 (configuration not stated) | -1 | 3 | -8 | 10* | 0.32 | 0
CCOC(=O)C(C)(C)Sc1nc2c(cnn2-c2ccc(Cl)cc2)c(=O)[nH]1 | -1 | -9 | -3 | -1 | -1.4 | 163*[fluoresces]
Cc1cc(C)nc(N/N=C/c2cccc3ccccc23)n1 | . | . | . | 5.7* | 0.82 | .
O=C(COc1ccc(S(=O)(=O)NCc2ccccc2)cc1)NCC1CCCO1 (configuration not stated) | 1 | 4 | -5 | -1 | 0.5 | 24*
O=C(NCCc1ccccn1)C(F)(F)C(F)(F)C(F)(F)C(F)(F)C(F)(F)C(F)(F)C(F)(F)C(F)F | 5 | 17 | . | 4 | 0.71 | -9
Cc1nc(NC(=S)NC(=O)c2ccccc2)sc1C(=O)N(C)C | -2 | 1 | . | 7.7* | 1.5 | 0
Cc1onc(-c2ccccc2)c1C(=O)N1CCCSC1=Nc1ccccc1 | . | . | 2 | -4 | -1.3 | 0
SMILES | CD11b adhes enh | CD11b adhes inh | MRP reversal | MRP-1 activ | sdo1 growth | Phagocytosis inh
Cc1c(C(=O)N2CCC(C)CC2)sc2ncnc(N(C)c3ccccc3)c12 | . | . | 12 | -4 | -2.4 | .
CCOc1ccccc1NC(=O)c1cccc(NC(=O)CC(c2ccccc2)c2ccccc2)c1 | . | . | . | 8.6* | -0.21 | .
O=C(NC(=S)Nc1ccc(Oc2ccccc2)cc1)c1ccc(Cl)cc1 | -9 | 78* | . | -1 | -2 | 0
O=C(CSc1ccc2c(c1)OCCO2)Nc1cccc(S(=O)(=O)N2CCCCC2)c1 | . | . | . | 0 | 0.42 | -7
O=C1c2ccccc2C(=O)N1CCCCN(C(=O)c1cc([N+](=O)[O-])ccc1Cl)c1ccc(Cl)cc1 | 0 | 5 | . | -2 | 0.39 | -5
Cc1ccccc1-n1nc2c(c1NC(=O)c1c(-c3ccccc3Cl)noc1C)CSC2 | 3 | 0 | -5 | -2 | 0.15 | 2
c1ccc(CNc2ncnc3ccccc23)cc1 | -4 | 66* | -3 | -1 | 0.97 | 1
CCOC(=O)c1c(NC(=O)C2C3C=CC(C3)C2C(=O)O)sc2c1CCC(C)C2 (configuration not stated) | . | . | . | -3 | 0.07 | -4
O=C(COC(=O)c1cc(S(=O)(=O)N2CCOCC2)ccc1Cl)Nc1ccc2c(c1)OCO2 | 0 | -8 | 17 | -1 | 0.16 | -2
O=C(Cc1ccccc1)Nc1ccccc1Oc1ccccc1 | . | . | . | 8.1* | -1.3 | -3
CCOC(=O)c1c(NC(=S)NC(=O)c2ccc(Cn3cc(Cl)cn3)o2)sc2c1CCCCC2 | 69* | 4 | . | -7 | -0.41 | 5
Cc1ccccc1Oc1ccc(Oc2ccccc2C)nn1 | 0 | 3 | -13 | 0 | -0.7 | 0
O=C(O)c1cccc(NC(=O)c2ccc3c(c2)C(=O)N(CC2CCCO2)C3=O)c1 (configuration not stated) | 1 | -22 | 1 | -1 | 0.91 | -1
Cn1c(Cc2ccccc2)nnc1SCC(=O)c1ccc(Br)s1 | 6 | -11 | 23 | -2 | -1 | -1
CCN(C(=O)c1ccc(C(C)(C)C)cc1)c1nnc(Cn2nnc3ccccc32)s1 | -11 | 99* | -8 | 0 | 0.02 | -1
C=CCn1c(NC(=O)c2ccccc2Cl)c(C#N)c2nc3ccccc3nc21 | -8 | 97* | -14 | -5 | 1 | -1
CCNc1oc(-c2cccc3ccccc23)nc1C#N | 35 | -10 | 7 | 7.3* | -1.2 | 2
CCOC(=O)C1=C(Cc2ccc(OC)cc2)C(=O)c2ccccc2C1=O | -8 | 98 | -1 | -2 | -1.3 | 0
Cc1ccc(NC(=O)NC(=O)CN2C(=O)NC3(CCCCCCC3)C2=O)c(C)c1 | -4 | -7 | -10 | -1 | -0.52 | .
CCOC(=O)N1CCC(Nc2c(Nc3ccc(C)c(C)c3)c(=O)c2=O)CC1 | 8 | -27 | 65* | -5 | 0.82 | 0
COc1ccc(/C=N/NC(=O)c2ccc(C)cc2)cc1CN1CCN(c2ccc(F)cc2)CC1 | 2 | -2 | . | -4 | -0.26 | -5
COc1ccccc1CC(=O)Nc1ccc2c(c1)CCC2 | -1 | -9 | . | 0 | -0.51 | -3
